# Results published in PubChem BioAssay (NCATS).
# “And” between values parts separate entries of the source, which are not always exact repeats. Identical values can stand only once. A number with no mark means an inactive call. Results filed as inconclusive are left out. A call without a number means that no potency is given here. The source made the active and inactive calls. Unless noted, calls come from the whole dose curve; as a rule, active = well fitted curve in the direction sought with a large enough effect; inconclusive = small, poorly fitted or top-dose-only effect, or another doubt; inactive = no such curve, though single readings can be large; an effect the other way counts as inactive or inconclusive.
# How the values were obtained:
# [1] = biological target: Guanine nucleotide-binding protein G(i) subunit alpha-1 (Homo sapiens) (UniProt P63096); assay: qHTS Assay for Inhibitors of RGS12 GoLoco Motif Activity (Green Fluorophore) (AID 879);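 note: negative values mean loss of peptide binding seen as reduced polarization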
# In short: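 Fluorescence polarization assay: 50 nM Gαi1 with 10 nM FITC-labeled RGS12 GoLoco peptide in 10 mM Tris pH 7.5, 150 mM NaCl, 0.1 mM GDP, 0.05% NP40, 10 min at room temperature with compound.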
# [2] = Cellular Toxicity (caspase-3) Renal Proximal Tubule (AID 667); conditions: Potency: caspase-3 activation;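 note: cells exposed to compound for 16 hours at 37 °C before detection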
# In short: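 Luminescent caspase 3/7 signal from peptide-aminoluciferin cleavage measures apoptosis in freshly isolated rat kidney proximal tubule cells after 16 h compound exposure. Concentration-response data are normalized to DMSO and 10 uM staurosporine, and AC50 values come from Hill equation fits.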
# [3] = biological target: Cytochrome P450 2C9 (Homo sapiens) (UniProt P11712); assay: qHTS Assay for Inhibitors and Substrates of Cytochrome P450 2C9 (AID 883); note: nearly all actives have a fitted effect of over 60% in size
# In short: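 10nM CYP2C9 + 100uM Luciferin-H (=KM), 25mM KPO4; cpd 10 min 37C; NADPH regen, 60 min 37C; stop/detect with P450 Glo-Buffer 20 min; luminescence. Norm. to 57uM sulphaphenazole as full inhibition.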
# [4] = biological target: Cytochrome P450 3A4 (Homo sapiens) (UniProt P08684); assay: qHTS Assay for Inhibitors and Substrates of Cytochrome P450 3A4 (AID 884); note: series mostly up to about 57 µM; nearly all actives have a fitted effect of over 50% in size
# In short: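 20 nM human CYP3A4 with 25 uM Luciferin-PPXE (at KM) in 200 mM KPO4, preincubated 10 min with compound; NADPH regeneration started a 60 min RT reaction. Luciferin detected by luminescence, normalized to 57 uM ketoconazole as full inhibition.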
# [5] = Confirmation and Secondary Assay for Modulators of Hemoglobin Beta Chain Splicing at IVS2 654 locus (AID 910);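 note: HeLa cells stably carrying EGFP split by mutant beta-globin IVS2-654 intron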
# In short: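 HeLa cells stably expressing EGFP interrupted by β-globin IVS2-654 intron, seeded overnight in Opti-MEM/2% FCS, then treated 2 days at 37 °C. Restored splicing read as total peak GFP intensity per well by laser scanning cytometry (488 nm excitation, 500–520 nm emission); 500 nM antisense PNA as control.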
# [6] = qHTS Assay for Identification of Small Molecule Agonists for Hypoxia Response Element Signaling Pathway (AID 914; active = well fitted activation curve with a large enough effect in the signal ratio, with a control signal flat, not every such curve was filed as active; the % refers to the signal ratio); conditions: ME-180 (cervical carcinoma) HRE-bla reporter, beta-lactamase ratio, CoCl2, 17 h; hits give high values
# In short: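 HRE-bla ME-180 cells with beta-lactamase reporter under hypoxia response element, compounds with EC50 CoCl2 for 17 hours at 37 C. CCF4 substrate, 460nm/530nm emission ratio gave %Activity; AC50 from titration series.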
# [7] = biological target: Cytochrome P450 3A4 (Homo sapiens) (UniProt P08684); assay: qHTS Assay for Activators of Cytochrome P450 3A4 (AID 885); note: nearly all actives have a fitted effect of over 65% in size
# In short: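 Quantitative HTS format: compounds preincubated with 20nM human CYP3A4 and Luciferin-PPXE substrate at KM, reaction started by NADPH regeneration, stopped after 60 min, luciferase luminescence read 20 min later.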
# [8] = biological target: Cytochrome P450 2D6 (Homo sapiens) (UniProt P10635); assay: qHTS Assay for Inhibitors and Substrates of Cytochrome P450 2D6 (AID 891); note: potency is the fitted concentration of half-maximal effect; nearly all actives have a fitted effect of over 60% in size
# Protocol: (§1) NIH Molecular Libraries Screening Centers Network [MLSCN]
# (§2) NIH Chemical Genomics Center [NCGC]
# The P450 gene superfamily is involved in the metabolism and clearance of xenobiotics. This assay used human CYP2D6 to measure the demethylation of ethylene glycol ester of luciferin 6' methyl ether (Luciferin-ME EGE; […]) to luciferin. The luciferin is then measured by luminescence after the addition of a luciferase detection reagent. Luciferin-ME EGE concentration in the assay was equal to its Km for CYP2D6. Inhibitors and some substrates limit the production of luciferin, and decrease measured luminescence.
# (§3) NCGC Assay Protocol Summary:
# Two uL of enzyme and substrate mix (final concentrations: 5nM CYP2D6, 30uM Luciferin-ME EGE, 100mM KPO4) were dispensed into a white, solid bottom 1536-well microtiter plate. 23nL of compound was transferred by a pin tool. The plate was incubated at room temperature for 10 min. Two uL of an NADPH regeneration solution (Promega supplied reagent) was dispensed and the reaction was allowed to continue for 60 min at room temperature. Then the reaction was stopped by reconstituted luciferin detection buffer. After another 20 min of incubation the plate was read on the ViewLux (Perkin Elmer) at 60 sec exposure and 2x2 binning. This protocol was carried out with Promega-Glo reagents and further information can be found at http://www.promega.com/tbs/tb325/tb325.pdf. Data were normalized to the to AC100 inhibition (1.43 uM quinidine).
# Keywords: P450, CYP2D6, Luciferase, MLSMR, MLSCN, NIH Roadmap, qHTS, NCGC
# [9] = qHTS Assay for Identification of Small Molecule Antagonists for NFkB Signaling Pathway (AID 895; active = well fitted inhibition curve with a large enough effect in the signal ratio, with a control signal flat, not every such curve was filed as active; the % refers to the signal ratio; note: potency is the fitted concentration of half-maximal effect)
# Protocol: as §1, §2
# The TNF alpha/NFkB signaling pathway was assayed in NFkB-bla cells (Invitrogen), a ME-180 cervical carcinoma line containing a stably integrated beta-lactamase reporter gene controlled by a NFkB response element. […] The assay was screened at the EC50 of TNF alpha activation to identify inhibitors of TNF alpha/NFkB signaling.
# as §3
# Cells were trypsinized, washed in assay medium (AM, OPTI MEM with 0.5% fetal bovine serum, 0.1 mM nonessential amino acids, 1 mM sodium pyruvate, 10mM HEPES pH 7.3, 100U/ml penicillin, and 100 ug/ml streptomycin) and plated at 1000 cells/5 uL/well into black clear-bottom 1536 well plates. After an overnight incubation at 37 C and 5% CO2, 23 nL of compound were delivered by a pin tool, 1 uL of TNF alpha (10 pM final concentration in AM) was added and plates were incubated at 37 C for 5 hrs. One uL of LiveBLAzerTM detector mix (Invitrogen) was added, the plates incubated at room temperature for 2 hrs, and fluorescence intensity at 460 and 530 nm emission was measured at 405 nm excitation by an Envision (Perkin Elmer).
# Chain of Guanine nucleotide-binding protein G(i) subunit alpha-1 (Homo sapiens) (P63096 whole entry, looked up): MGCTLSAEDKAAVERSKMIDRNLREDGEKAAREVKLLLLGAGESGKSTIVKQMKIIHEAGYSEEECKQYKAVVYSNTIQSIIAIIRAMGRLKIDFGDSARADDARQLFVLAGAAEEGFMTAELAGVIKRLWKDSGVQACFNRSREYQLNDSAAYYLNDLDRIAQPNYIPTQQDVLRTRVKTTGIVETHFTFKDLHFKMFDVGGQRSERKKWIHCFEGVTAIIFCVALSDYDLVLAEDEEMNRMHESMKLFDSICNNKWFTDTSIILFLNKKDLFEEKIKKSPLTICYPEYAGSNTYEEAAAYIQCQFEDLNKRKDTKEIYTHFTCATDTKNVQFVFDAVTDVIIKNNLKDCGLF
# Chain of Cytochrome P450 3A4 (Homo sapiens) (P08684 whole entry, looked up): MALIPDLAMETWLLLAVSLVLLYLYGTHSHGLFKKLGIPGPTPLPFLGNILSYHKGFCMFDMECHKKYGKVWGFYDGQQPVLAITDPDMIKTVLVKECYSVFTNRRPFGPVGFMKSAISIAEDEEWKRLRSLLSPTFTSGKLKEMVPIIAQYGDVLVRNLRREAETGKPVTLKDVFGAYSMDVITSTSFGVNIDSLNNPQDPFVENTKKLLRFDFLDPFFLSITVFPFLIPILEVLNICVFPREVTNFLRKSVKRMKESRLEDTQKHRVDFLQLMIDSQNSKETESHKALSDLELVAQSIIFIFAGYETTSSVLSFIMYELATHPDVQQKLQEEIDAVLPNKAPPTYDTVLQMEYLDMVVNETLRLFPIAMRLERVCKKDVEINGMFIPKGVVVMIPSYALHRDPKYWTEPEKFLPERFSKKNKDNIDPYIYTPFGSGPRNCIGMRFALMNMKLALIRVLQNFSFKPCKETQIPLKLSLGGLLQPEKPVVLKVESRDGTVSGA
# Chain of Cytochrome P450 2C9 (Homo sapiens) (P11712 whole entry, looked up): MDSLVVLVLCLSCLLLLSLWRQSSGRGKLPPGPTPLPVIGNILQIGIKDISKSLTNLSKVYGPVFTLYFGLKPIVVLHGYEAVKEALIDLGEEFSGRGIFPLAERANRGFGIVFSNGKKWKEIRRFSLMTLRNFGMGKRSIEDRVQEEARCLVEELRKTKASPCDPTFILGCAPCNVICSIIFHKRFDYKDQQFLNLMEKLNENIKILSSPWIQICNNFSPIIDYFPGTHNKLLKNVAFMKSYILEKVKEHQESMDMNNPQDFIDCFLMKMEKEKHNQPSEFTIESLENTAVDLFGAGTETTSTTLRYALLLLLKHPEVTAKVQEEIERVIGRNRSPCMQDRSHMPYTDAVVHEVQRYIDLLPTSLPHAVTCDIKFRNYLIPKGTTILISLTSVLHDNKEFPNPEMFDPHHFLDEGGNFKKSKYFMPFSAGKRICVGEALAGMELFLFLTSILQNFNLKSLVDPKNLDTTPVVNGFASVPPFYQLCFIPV
# Chain of Cytochrome P450 2D6 (Homo sapiens) (P10635 whole entry, looked up): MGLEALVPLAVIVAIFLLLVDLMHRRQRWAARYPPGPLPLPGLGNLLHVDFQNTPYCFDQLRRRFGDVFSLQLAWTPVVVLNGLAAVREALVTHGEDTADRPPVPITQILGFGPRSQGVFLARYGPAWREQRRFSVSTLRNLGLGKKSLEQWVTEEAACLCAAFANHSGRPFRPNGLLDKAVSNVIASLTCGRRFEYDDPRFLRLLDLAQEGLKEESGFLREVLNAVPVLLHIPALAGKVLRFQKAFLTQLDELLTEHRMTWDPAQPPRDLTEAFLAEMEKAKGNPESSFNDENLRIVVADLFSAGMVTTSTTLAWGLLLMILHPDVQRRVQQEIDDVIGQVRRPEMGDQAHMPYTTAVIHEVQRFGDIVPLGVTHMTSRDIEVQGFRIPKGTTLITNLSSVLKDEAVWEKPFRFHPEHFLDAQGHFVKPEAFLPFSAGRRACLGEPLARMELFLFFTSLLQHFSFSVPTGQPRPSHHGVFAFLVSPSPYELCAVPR
smiles,measurement,setting,value
Cc1ccc(S(=O)(=O)N[C@@H](Cc2ccccc2)C(=O)CCl)cc1,outcome,[1],inactive
NC(N)=NC(N)=NCCc1ccccc1,Potency,[2],inactive
COC(=O)Nc1nc2ccc(C(=O)c3ccccc3)cc2[nH]1,outcome,[3],inactive
same,outcome,[4],inactive
same,Potency,[5],inactive
Cc1noc(NS(=O)(=O)c2ccc(N)cc2)c1C,Potency,[2],inactive
same,outcome,[3],inactive
same,outcome,[4],inactive
same,Potency,[5],inactive
same,activation,[6],-20.7% and -0.198%
O=C(N[C@H](CO)[C@H](O)c1ccc([N+](=O)[O-])cc1)C(Cl)Cl,Potency,[2],inactive
O=C(O)c1cccnc1,outcome,[4],inactive
same,Potency,[5],inactive
CCCCOc1ccc(CC(=O)NO)cc1,outcome,[4],inactive
same,Potency,[5],inactive
Cc1ncc([N+](=O)[O-])n1CCO,Potency,[2],inactive
same,outcome,[4],inactive
same,Potency,[5],inactive
Cc1nnc(NS(=O)(=O)c2ccc(N)cc2)s1,Potency,[2],inactive
same,outcome,[4],inactive
same,Potency,[5],inactive
COc1ccc2cc3[n+](cc2c1OC)CCc1cc2c(cc1-3)OCO2,Potency,[2],inactive
same,outcome,[7],inactive
same,Potency,[8],2.51 µM (active)
same,Potency,[5],inactive
Cc1cc(NS(=O)(=O)c2ccc(N)cc2)no1,Potency,[2],inactive
same,Potency,[5],inactive
C[C@]12C=CC(=O)C=C1CC[C@@H]1[C@@H]2C(=O)C[C@@]2(C)[C@H]1CC[C@]2(O)C(=O)CO,Potency,[2],inactive
OCc1ccc(-c2nn(Cc3ccccc3)c3ccccc23)o1,outcome,[1],inactive
same,outcome,[7],inactive
same,Potency,[9],8.91 µM (active)
N[C@@H](Cc1ccc(O)c(O)c1)C(=O)O,outcome,[1],inactive
same,Potency,[9],inactive
CCn1cc(C(=O)O)c(=O)c2cc(F)c(N3CCNCC3)nc21,outcome,[3],inactive
same,outcome,[4],inactive
same,Potency,[5],inactive
CCc1cc(C(N)=S)ccn1,Potency,[2],inactive
same,Potency,[5],inactive
